Compound activity: PubChem BioAssay, National Center for Advancing Translational Sciences (NCATS)
Most compounds without a hit are left out; they make up all but 2.4% or so of the library.
Cruzain noTriton: cruzain (T. cruzi) inhibition without detergent. P25779. purified cruzain, Z-FR-AMC fluorescence, no detergent. Potency, µM, for inactives: max response, negative = inhibition, hits mostly inhibitors. 200,000 compounds, 2.3% hits;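 note: plate controls were enzyme without inhibitor for no effect and buffer without enzyme for full effect; nearly all actives have a fitted effect of over 40% in size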
Target sequence (P25779 123-467 limits assumed): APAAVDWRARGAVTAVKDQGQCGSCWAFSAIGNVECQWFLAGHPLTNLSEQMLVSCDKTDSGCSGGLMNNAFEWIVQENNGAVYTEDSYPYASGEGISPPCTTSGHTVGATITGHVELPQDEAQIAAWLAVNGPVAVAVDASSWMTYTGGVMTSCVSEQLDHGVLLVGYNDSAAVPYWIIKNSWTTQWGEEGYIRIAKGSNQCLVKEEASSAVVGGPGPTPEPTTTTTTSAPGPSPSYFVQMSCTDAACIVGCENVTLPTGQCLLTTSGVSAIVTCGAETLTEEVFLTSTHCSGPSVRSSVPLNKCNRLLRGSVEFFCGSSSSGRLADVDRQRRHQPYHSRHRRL
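Detergent-free condition (0.00005% Triton X-100) in acetate buffer pH 5.5 with DTT. 1.5 nM enzyme and compound were pre-mixed 15 min, then 2 uM Z-FR-AMC substrate added; reaction progress from fluorescence change between first and third reads (60 s).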
Cruzain inh Det: blocks cruzain activity in presence of Triton detergent | P25779 | purified cruzain, Z-FR-AMC fluorescence, 0.01% Triton | Potency, µM, inactives show max response, negative = inhibition, most hits filed as inhibitors | 200,000 compounds, 0.43% hits;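 note: plate controls were neutral wells for no effect and buffer without enzyme for full effect; nearly all actives have a fitted effect of over 40% in size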
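Z-FR-AMC hydrolysis (2 uM substrate) by cruzain (1.5 nM) monitored kinetically at ex 360/em 450 nm after 15 min room-temperature compound exposure; 0.01% Triton X-100, pH 5.5, 5 mM DTT.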
An asterisk follows results filed as active; ? = inconclusive. Calls come from the whole dose curve; as a rule, active = well fitted curve in the direction sought with a large enough effect; inconclusive = small, poorly fitted or top-dose-only effect, or another doubt; inactive = no such curve, though single readings can be large; an effect the other way counts as inactive or inconclusive. Potency is the fitted concentration of half-maximal effect.

SMILES	Cruzain noTriton	Cruzain inh Det
CNc1ccc(O)cc1	-7%	-5%
COc1cc2nc3c(c([Si](C)(C)C(C)(C)C)c2cc1OC)Cn1c-3cccc1=O	-2%	1%
Cc1ccc(C(=O)NC(=S)Nc2cccc(-c3nc4ccccc4s3)c2)cc1	?	0%
COc1ccc(S(=O)(=O)n2nc(-c3ccco3)nc2NCc2ccc(OC)c(OC)c2)cc1	?	-6%
COC(=O)C(C)Sc1nc2c([nH]c3ccccc32)c(=O)n1-c1ccc(OC)cc1 (stereo not given)	-2%	-4%
COc1cc(NC(=O)c2ccc(C)c(Cl)c2)ccc1NC(=O)c1cc2ccccc2o1	-5%	0%
O=C1c2[nH]nc(-c3ccccc3O)c2C(c2ccc(Cl)cc2)N1CCc1ccccc1 (stereo not given)	?	-9%
Cc1ccc(-c2cn(-c3cccc(Cl)c3)c(S(=O)(=O)CC(=O)Nc3cccc(C)c3)n2)cc1	16µM*	-21%
O=C(O)c1ccc(OCc2ccccc2)c(Cl)c1	2%	0%
CC(CCC#N)[N+](=O)[O-] (stereo not given)	5%	-1%
BrC(c1cccc2ccccc12)c1cccc2ccccc12	3%	-4%
N[C@@]1(C(=O)O)CCC[C@@H]1C(=O)O	2%	3%
Cc1cccc(N2CCN(C(=O)CCC(=O)NNc3nc4ccccc4c4nc(C)nn34)CC2C)c1 (stereo not given)	?	3%
COCCNC(=O)Cn1c(=O)c2cccn2c2ccc(F)cc21	10%	-3%
COc1cccc(N2CC(NC(=O)c3ccc(S(=O)(=O)N4CCCC4)cc3)CC2=O)c1 (stereo not given)	1%	-2%
NNc1nc(-c2ccccc2)cc(-c2ccccc2O)n1	16µM*	-5%
Cn1cc(/C=C2/SC(=O)N(CC(=O)Nc3ccc4c(c3)OCO4)C2=O)c2ccccc21	25µM*	-1%
CCNc1ncc2nc(-c3cccs3)c(=O)n(CCC#N)c2n1	-4%	-7%
CC(=O)C(N=Nc1ccccc1)(Sc1nnc(-c2ccccc2)n1-c1ccccc1)C(=O)Nc1ccccc1 (stereo not given)	25µM*	-1%
O=C(NCc1nc2ccccc2[nH]1)c1ccco1	-7%	-1%
CC(/C=C1\SC(=S)N(CC(=O)N2CCN(c3ccccc3)CC2)C1=O)=C\c1ccccc1	10µM*	-6%
Clc1ccc(C(c2ccc(Cl)cc2)C(Cl)Cl)cc1	-23%	1%
CCc1c(C)sc2c1CCN(C(=O)Nc1cc(Cl)c(OC)cc1OC)C2c1ccccc1 (stereo not given)	6.3µM*	-1%
COC/C=C/C1=CC2=CC(=O)C(C)(OC(=O)CCc3ccccc3)C(=O)C2=CO1 (stereo not given)	2%	2%
COc1ccc(-n2c(Cc3cccn3C)nnc2SCC(=O)Nc2ccc(C)cc2)cc1	19%	-6%
SMILES	Cruzain noTriton	Cruzain inh Det
Cc1ccc2nc(-c3ccc(NC(=O)COc4ccccc4)cc3)sc2c1	?	0%
O=C(/C=C/c1ccc(Cl)cc1Cl)c1nc2ccccc2[nH]1	7.9µM*	4%
O=C(Nc1ccc(Br)cc1F)C1CCN(c2nc3ccccc3[nH]2)CC1	0%	-1%
Cc1ccc(C)c(N2CCN(S(=O)(=O)c3ccc4[nH]c5c(c4c3)CCCCC5)CC2)c1	7.9µM*	0%
COc1ccc(OC)c(Nc2nc(-c3sc(NC(=O)CC(C)C)nc3C)cs2)c1	-29%	-1%
Cc1cccc(C(=O)NCCc2nc3ccccc3n2Cc2ccc(Cl)cc2)c1	?	7.9µM*
COc1cccc(CNC(=O)c2nnc(Cc3ccc(Cl)cc3)o2)c1	6%	-1%
CCCCOc1ccc(CNC(=O)NS(=O)(=O)c2ccc(OCC)cc2)cc1	20µM*	0%
COc1cc(OC)c(NC(=O)N2CCc3c(sc4c3CCCC4)C2c2ccccc2)cc1Cl (stereo not given)	10µM*	0%
C=Cc1ccc(CSc2nc(-c3ccc(Cl)cc3)nc3c2Cc2c(CO)cnc(C)c2O3)cc1	?	-2%
COC(=O)c1c(NC(=O)COC(=O)CNC(=O)C2CCCCC2)sc(C)c1C	10µM*	4µM*
CCOc1ccccc1NC(=O)C(OC(=O)c1ccccc1NS(=O)(=O)c1cccs1)c1ccccc1 (stereo not given)	?	-2%
CCNc1ncc2nc(-c3cccs3)c(=O)n(C)c2n1	10%	4%
CN(C)CCNC(=O)c1cc2c(s1)-c1ccccc1OC2	10µM*	?
COc1cccc(CNC(=O)c2ccc3c(c2)c(C)c(C)n3Cc2ccccc2)c1	?	1%
CCCCCOc1ccc(/C=C/C(=O)Nc2sc(C)c(C)c2C(=O)OCC)cc1OC	-1%	-1%
Cc1[nH]n(-c2ncc(-c3ccc(Cl)cc3)s2)c(=O)c1C(c1ccc(Cl)cc1)C(C#N)C#N (stereo not given)	3.2µM*	?
CN1/C(=C\C(=S)NC(=O)c2ccc([N+](=O)[O-])cc2)C(C)(C)c2ccccc21	?	-11%
O=C(CSc1nnc(-c2cccs2)o1)c1cccs1	-1%	3%
Cc1ccc(NC(=O)Cn2c(=O)n(Cc3nc(-c4ccccc4)no3)c(=O)c3ccccc32)c(C)c1	-17%	-2%
COc1cc2[nH]c(=O)n(CCCC(=O)N3CC=C(c4ccccc4)CC3)c(=O)c2cc1OC	?	-7%
Cc1ccc2[nH]c(-c3ccccc3)cc(=O)c2c1	-11%	1%
COc1cccc(CNC(=O)c2cc(C)nc3c2c(C)nn3-c2ccc(C)cc2)c1	22%	-13%
O=C(Cn1cnc2cc([N+](=O)[O-])ccc2c1=O)Nc1ccc2c(c1)CCC2	16µM*	0%
O=C(NCc1ccco1)c1sc2ccccc2c1Cl	25µM*	?
SMILES	Cruzain noTriton	Cruzain inh Det
Cc1ccc(Cn2cc(/C=N/Nc3ccc([N+](=O)[O-])cn3)c3ccccc32)cc1	6.3µM*	-4%
Cc1c(C(=O)N/N=C/c2ccc(N(C)C)cc2)[nH]c2ccc(Cl)cc12	10µM*	-10%
COc1cc(/C=N/NC(=O)COc2ccc(C)cc2)ccc1OC(=O)c1cccs1	?	-5%
COC(=O)CNC(c1ccccc1)c1cc(Br)ccc1NC(=O)c1cc(OC)c(OC)c(OC)c1 (stereo not given)	?	-7%
Cc1cccc(N2C(=O)C(CC(=O)Nc3cccc(F)c3)N(Cc3cccs3)C2=O)c1 (stereo not given)	-4%	-2%
Cc1nc(SCC(=O)Nc2ccc3c(c2)OCO3)c(C#N)c2c1CCCC2	-9%	-1%
CC(=O)N/N=C/c1cc([N+](=O)[O-])ccc1OCCOc1ccccc1	3%	2%
O=C(N/N=C/c1ccncc1)c1cc2c(ccc3ccccc32)o1	-1%	-6%
CCCOc1ccc(-c2nn(-c3ccccc3)cc2/C=C2\SC(N)=NC2=O)cc1	?	0%
CC(C)(C)OC(=O)[C@H](C1N[C@@H](C(=O)O)C(C)(C)S1)N1C(=O)c2ccccc2C1=O (stereo not given in full)	22%	4%
CCc1c(C)sc2c1CCN(C(=O)Nc1ccccc1C(=O)OC)C2c1ccc(F)cc1 (stereo not given)	?	0%
CCN(CC)c1ccc(-c2nc(-c3ccco3)no2)cc1[N+](=O)[O-]	16µM*	-4%
Clc1ccc2nc(-c3ccccc3)[nH]c2c1	4%	-4%
COc1ccc(C2CC(c3ccc4ccccc4c3OC(C)=O)=NN2C(=O)/C=C/c2ccccc2)cc1 (stereo not given)	7.9µM*	-1%
Nc1nc(Nc2ccc(Cl)cc2)nc2ccccc12	10µM*	28µM*
